# Laboratory results taken from PubChem BioAssay (Tox21).
# A number with no mark means an inactive call. The call rests on the fitted dose curve; in most records, active means well fitted activation curve with a large enough effect in the repeat runs; inconclusive means weak or mixed curves; inactive means flat fitted curve, though single readings scatter.
# Biological target: KiSS-1 receptor (Homo sapiens) (UniProt Q969F8)
# Assay: Human kisspeptin (KISS1R) small molecule agonists, calcium flux assay in KISS1R-HEK293 cells (AID 1920064)
# Conditions: KISS1R-HEK293, calcium flux fluorescence, agonist; series mostly up to 76.8 µM; activation: at the top concentration
# Source text: National Center for Advancing Translational Sciences [NCATS]
# Division of Preclinical Innovation [DPI]
# U.S. Environmental Protection Agency [EPA]
# National Institutes of Environmental Health Sciences [NIEHS]
# National Toxicology Program [NTP]
# U.S. Food and Drug Administration [FDA]
# Kisspeptin and its receptor KISS1R play key roles in mammalian reproduction due to their involvement in the onset of puberty and control of the hypothalamic-pituitary-gonadal axis such as regulates GnRH release from the hypothalamus. The kisspeptin/KISS1R system also plays a direct role in peripheral organs (including the ovary, testis, uterus, and placenta) and is implicated in reproductive diseases such as miscarriage and polycystic ovary syndrome (PCOS). Abnormal KISS1R activity is associated with abnormal puberty, infertility, endometriosis, and hormone-dependent tumors. The KISS1 receptor (KISS1R, also called GPR54), a G-protein-coupled receptor (GPCR), acts (through phospholipase C) to increase intracellular inositol trisphosphate and then release intracellular calcium stores. Cell-based KISS1R-HEK293 assay is using HEK293 cells that have been genetically engineered to express the human KISS1R, which activity can be measured by calcium signaling. A compound/drug can activate (agonist) KISS1R that can be monitored by levels of intracellular calcium.
# KISS1R-HEK293 cells developed by Codex Corp contain human KISS1R gene, which was stably integrated into HEK 293 cells. The compound activation can be detected by fluorescence intensity via calcium flux assay. This cell line has been used to screen the Tox21 10K compound library to identify agonists of KISS1R.
# KISS1R-Hek293 cells were dispensed at 1500 cells/4uL/well in 1536-well black wall/clear bottom plates using a multidrop dispenser. After the assay plates were incubated at a 37 C/5% CO2 incubator for 18 hours, 4 microL of Calcium Dye Solution was added to each well. The plates were incubated at 37 C for 1 hour. And then 23 nL of compounds dissolved in DMSO, positive controls, or DMSO only was transferred to the assay plate by a pin tool station. The fluorescence intensity in the plates was measured using FDSS 7000EX kinetic plate reader with a filter set of Ex/Em=480/540 for 3 min at 1 sec intervals. Each test compound was measured at 15 concentrations and in triplicates.
# On the % scale 0 is the no-effect control and ±100 the full control effect.
# KiSS-1 receptor (Homo sapiens), sequence (Q969F8 whole entry, looked up): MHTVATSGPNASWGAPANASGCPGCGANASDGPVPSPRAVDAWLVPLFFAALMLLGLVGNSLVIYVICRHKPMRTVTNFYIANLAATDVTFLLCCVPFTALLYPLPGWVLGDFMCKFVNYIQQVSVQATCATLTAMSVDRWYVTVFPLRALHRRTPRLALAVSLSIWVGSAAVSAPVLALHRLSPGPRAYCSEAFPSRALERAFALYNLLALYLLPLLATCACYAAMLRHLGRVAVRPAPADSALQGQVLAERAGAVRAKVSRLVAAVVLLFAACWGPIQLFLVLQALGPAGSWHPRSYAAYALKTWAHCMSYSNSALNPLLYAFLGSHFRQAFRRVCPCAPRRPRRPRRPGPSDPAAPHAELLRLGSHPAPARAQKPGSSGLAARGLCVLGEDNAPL
row,SMILES,activation
1,COc1ccc(OC)c(C=O)c1,-0.224%
2,C[C@]12Cc3nonc3C[C@@H]1CC[C@@H]1[C@@H]2CC[C@@]2(C)[C@H]1CC[C@]2(C)O,0.546% [at 35.3 µM]
3,CCCSP(=O)(OCC)Oc1ccc(Br)cc1Cl (stereo not given),1.47% [at 35.3 µM]
4,CC(C)(COCC1CO1)COCC1CO1 (stereo not given),0.86%
5,CCc1nn(C)c(C(=O)NCc2ccc(C(C)(C)C)cc2)c1Cl,1.99%
6,CCCC[N+](CCCC)(CCCC)CCCC,7.91%
7,CC1(C)CC/C(=C/c2ccc(Cl)cc2)C1(O)Cn1cncn1 (stereo not given),5.82%
8,CC(Cc1ccccc1)NCCCCl (stereo not given),12.8% [at 35.3 µM]
9,CSC(=O)c1c(C(F)F)nc(C(F)(F)F)c(C(=O)SC)c1CC(C)C,-1.23%
10,N#Cc1c[nH]cc1-c1cccc2c1OC(F)(F)O2,0.643%
11,CCCN1CCC[C@@H]2Cc3[nH]ncc3C[C@H]21,-2.22% [at 35.3 µM]
12,CS/C(C)=N/OC(=O)N(C)SN(C)C(=O)O/N=C(\C)SC,5.11%
13,Oc1ccccc1Br,0.871%
14,S=C=NCCc1ccccc1,1.93%
15,CCCN(CCC)c1c([N+](=O)[O-])cc(S(N)(=O)=O)cc1[N+](=O)[O-],13.7%
16,COc1cccc([C@@]2(O)CCCC[C@@H]2CN(C)C)c1,9.8% [at 35.3 µM]
17,CCN(CC)C(=O)N[C@@H]1C=C2c3cccc4[nH]cc(c34)C[C@@H]2N(C)C1,1.94% [at 35.3 µM]
18,NP(N)(=O)NC(=O)c1ccc(F)cc1,0.916% [at 35.3 µM]
19,CN1C[C@@H](NS(=O)(=O)N(C)C)C[C@@H]2c3cccc4c3c(cn4C)C[C@H]21,4.3% [at 35.3 µM]
20,O=[N+]([O-])c1cc(C(F)(F)F)cc([N+](=O)[O-])c1Cl,-4.57%

row,SMILES,activation
1,COc1cc(Cl)c(OC)cc1Cl,-1.93%
2,Cc1c([N+](=O)[O-])cc2c(c1[N+](=O)[O-])C(C)(C)CC2(C)C,-1.13%
3,COC(=O)C(C)N(C(=O)c1ccco1)c1c(C)cccc1C (stereo not given),0.706%
4,CCOP(=S)(OCC)SCCl,-0.254%
5,COP(=S)(OC)Oc1c(Cl)cc(C)cc1Cl,-5.59%
6,O=C1c2ccccc2C(=O)C1C(=O)C(c1ccccc1)c1ccccc1,-0.167% [at 35.3 µM]
7,CCCCCCCC(=O)Cl,0.952%
8,C=CC(=O)OCCCCO,-2.16%
9,CC(C)(C)NC[C@H](O)c1ccc(O)cc1Cl,1.74% [at 35.3 µM]
10,CC(C)(C#N)C(C)(C)C#N,2.34%
11,CN(C)CCc1c[nH]c2ccc(O)cc12,1.05%
12,CCCOC(=O)Cc1ccc(OCC(=O)N(CC)CC)c(OC)c1,1.15% [at 35.3 µM]
13,CC(CC(C#N)(c1ccccc1)c1ccccc1)N(C)C (stereo not given),0.794%
14,FC(F)C(F)(F)OCC(Cn1cncn1)c1ccc(Cl)cc1Cl (stereo not given),0.48%
15,C[C@H](N)C(=O)c1ccccc1,0.866%
16,N#C/C(N)=C(/N)C#N,18.8%
17,CCOC(=O)C(SP(=S)(OC)OC)c1ccccc1 (stereo not given),-0.433%
18,O=C(Nc1ccccc1)c1ccccc1I,1.63%
19,CC(=O)c1cc2c(cc1C)C(C)(C)C(C)CC2(C)C (stereo not given),-3.55%
20,CCN(CC)c1nc(C)cc(OP(=S)(OC)OC)n1,0.304%
